According to the supplement of paper PMC10037445:
In all, about 2,900 compounds were measured (“NF-kB SEAP reporter activity, fold change vs agonist alone”: median about 0.99, highest 2% from about 2.6 on). The list comes from a sample in which the highest values are over-represented; it also holds similar structures and randomly drawn compounds.

Tests used:
RAW-Dual [1] = test: NF-kB SEAP reporter activity, fold change vs agonist alone; cytotoxicity flag (confluency mask): not cytotoxic; higher = enhanced NF-kB activity
Summary of the method: (§1)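 RAW-Dual macrophages were seeded in DMEM at 50,000 cells/well in 384-well plates, given 50 nL of library stock by pin tool, and given a PRR agonist 1 h later. Plates were held at 37 °C, 5% CO2 for 20 hours, after which supernatant was read for IRF by QuantiLuc luminescence and for NF-κB by QuantiBlue absorbance at 620 nm. Reporter activity is expressed as fold change over wells that received agonist alone. A well was called cytotoxic when IncuCyte confluency fell below 70% of agonist controls in both mask sets.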

RAW-Dual [2] = test: NF-kB SEAP reporter activity, fold change vs agonist alone; higher = enhanced NF-kB activity
Summary of the method: as §1

RAW-Dual [3] = test: NF-kB SEAP reporter activity, fold change vs agonist alone; cytotoxicity flag (confluency mask): cytotoxic (confluency <70% of control); higher = enhanced NF-kB activity
Summary of the method: as §1

[4] = agonist: ODN 1826 (TLR9) 0.5 ug/mL
[5] = agonist: Pam2CSK4 (TLR2/6) 0.1 ug/mL
[6] = agonist: Pam3CSK4 (TLR2/1) 0.1 ug/mL
[7] = library stock concentration (final ~1000-fold dilution): 10 mM, cytotoxicity flag (confluency mask): not cytotoxic, agonist: MPLA (TLR4) […]
[8] = library stock concentration (final ~1000-fold dilution): 10 mM, cytotoxicity flag (confluency mask): not cytotoxic, agonist: Imiquimod (TLR7) […]

For COCCc1ccc(OCC(O)CNC(C)C)cc1.COCCc1ccc(OCC(O)CNC(C)C)cc1.O=C(O)CCC(=O)O (stereo not given) (library stock concentration (final ~1000-fold dilution): 10 mM), the “NF-kB SEAP reporter activity” value (RAW-Dual [1]; agonist: LPS (TLR4) 0.1 ug/mL) was 1.32, the “NF-kB SEAP reporter activity” value (RAW-Dual [1]; [4]) was 0.801 and the “NF-kB SEAP reporter activity” value (RAW-Dual [1]; [5]) was 0.839. For the same compound, the “NF-kB SEAP reporter activity” value (RAW-Dual [1]; [6]) was 0.868.

In the case of COCCc1ccc(OCC(O)CNC(C)C)cc1.COCCc1ccc(OCC(O)CNC(C)C)cc1.O=C(O)CCC(=O)O (stereo not given), the “NF-kB SEAP reporter activity” value (RAW-Dual [2]; [7]) is reported as 1.03.

With NC1(C(=O)NC(CCO)c2ccc(Cl)cc2)CCN(c2ncnc3[nH]ccc23)CC1 (stereo not given) the “NF-kB SEAP reporter activity” value (RAW-Dual [2]; [8]) was 0.829 and the “NF-kB SEAP reporter activity” value (RAW-Dual [2]; [7]) was 0.793.

In the case of NC1(C(=O)NC(CCO)c2ccc(Cl)cc2)CCN(c2ncnc3[nH]ccc23)CC1 (stereo not given) (library stock concentration (final ~1000-fold dilution): 10 mM), the “NF-kB SEAP reporter activity” value (RAW-Dual [1]; agonist: LPS (TLR4) 0.1 ug/mL) is reported as 0.9, the “NF-kB SEAP reporter activity” value (RAW-Dual [1]; [4]) is reported as 1.06 and the “NF-kB SEAP reporter activity” value (RAW-Dual [1]; [5]) is reported as 0.974. For the same compound, the “NF-kB SEAP reporter activity” value (RAW-Dual [1]; [6]) was 0.723.

In the case of O=C1N=C(O)CN1N=Cc1ccc(-c2ccc([N+](=O)[O-])cc2)o1 (library stock concentration (final ~1000-fold dilution): 10 mM), the “NF-kB SEAP reporter activity” value (RAW-Dual [1]; agonist: LPS (TLR4) 0.1 ug/mL) is reported as 1.06, the “NF-kB SEAP reporter activity” value (RAW-Dual [1]; [4]) is reported as 0.843 and the “NF-kB SEAP reporter activity” value (RAW-Dual [1]; [5]) is reported as 0.877. The “NF-kB SEAP reporter activity” value (RAW-Dual [1]; [6]) was 0.756.

For O=C1N=C(O)CN1N=Cc1ccc(-c2ccc([N+](=O)[O-])cc2)o1, the “NF-kB SEAP reporter activity” value (RAW-Dual [2]; [7]) was 1.03.

With c1cncc(CN2CCC(n3ncc4c(N5CCOCC5)nc(-c5ccc6[nH]ccc6c5)nc43)CC2)c1 (library stock concentration (final ~1000-fold dilution): 10 mM) the “NF-kB SEAP reporter activity” value (RAW-Dual [1]; agonist: LPS (TLR4) 0.1 ug/mL) was 2.91, the “NF-kB SEAP reporter activity” value (RAW-Dual [1]; [4]) was 0.951 and the “NF-kB SEAP reporter activity” value (RAW-Dual [1]; [5]) was 1.44. The “NF-kB SEAP reporter activity” value (RAW-Dual [1]; [6]) was 0.777.

For CN1CCN(Cc2ccc(-c3cnc4[nH]cc(-c5ccc6[nH]ccc6c5)c4c3)cc2)CC1, the “NF-kB SEAP reporter activity” value (RAW-Dual [2]; [8]) was 0.132 and the “NF-kB SEAP reporter activity” value (RAW-Dual [2]; [7]) was 0.242.

CN1CCN(Cc2ccc(-c3cnc4[nH]cc(-c5ccc6[nH]ccc6c5)c4c3)cc2)CC1 (library stock concentration (final ~1000-fold dilution): 10 mM) was tested, and the “NF-kB SEAP reporter activity” value (RAW-Dual [1]; agonist: LPS (TLR4) 0.1 ug/mL) was 0.216, the “NF-kB SEAP reporter activity” value (RAW-Dual [1]; [4]) was 0.181 and the “NF-kB SEAP reporter activity” value (RAW-Dual [1]; [5]) was 0.0629. For the same compound, the “NF-kB SEAP reporter activity” value (RAW-Dual [1]; [6]) was 0.138.

c1cncc(CN2CCC(n3ncc4c(N5CCOCC5)nc(-c5ccc6[nH]ccc6c5)nc43)CC2)c1 was tested, and the “NF-kB SEAP reporter activity” value (RAW-Dual [2]; [8]) was 0.96 and the “NF-kB SEAP reporter activity” value (RAW-Dual [2]; [7]) was 0.899.

For COC(=O)Nc1ccc(-c2nc(N3CCOCC3)c3cnn(C4CCN(C(=O)OC)CC4)c3n2)cc1, the “NF-kB SEAP reporter activity” value (RAW-Dual [2]; [8]) was 0.976 and the “NF-kB SEAP reporter activity” value (RAW-Dual [2]; [7]) was 0.895.

With COC(=O)Nc1ccc(-c2nc(N3CCOCC3)c3cnn(C4CCN(C(=O)OC)CC4)c3n2)cc1 (library stock concentration (final ~1000-fold dilution): 10 mM) the “NF-kB SEAP reporter activity” value (RAW-Dual [1]; agonist: LPS (TLR4) 0.1 ug/mL) was 0.888, the “NF-kB SEAP reporter activity” value (RAW-Dual [1]; [4]) was 0.912 and the “NF-kB SEAP reporter activity” value (RAW-Dual [1]; [5]) was 0.867. The “NF-kB SEAP reporter activity” value (RAW-Dual [1]; [6]) was 0.873.

In the case of Cc1cnc(NC(=O)Nc2cc(Br)c(C)cc2OCC2CNCCO2)cn1 (stereo not given) (library stock concentration (final ~1000-fold dilution): 10 mM), the “NF-kB SEAP reporter activity” value (RAW-Dual [1]; agonist: LPS (TLR4) 0.1 ug/mL) is reported as 0.68, the “NF-kB SEAP reporter activity” value (RAW-Dual [1]; [4]) is reported as 0.903 and the “NF-kB SEAP reporter activity” value (RAW-Dual [1]; [5]) is reported as 0.51. The “NF-kB SEAP reporter activity” value (RAW-Dual [1]; [6]) was 0.818.

With Cc1cnc(NC(=O)Nc2cc(Br)c(C)cc2OCC2CNCCO2)cn1 (stereo not given) the “NF-kB SEAP reporter activity” value (RAW-Dual [2]; [8]) was 0.872 and the “NF-kB SEAP reporter activity” value (RAW-Dual [2]; [7]) was 0.946.

CCC(N)CNc1ccnc(-c2cc(-c3cnn(C)c3)ccc2O)n1.Cl.Cl (stereo not given) was tested, and the “NF-kB SEAP reporter activity” value (RAW-Dual [2]; library stock concentration (final ~1000-fold dilution): 10 mM, cytotoxicity flag (confluency mask): cytotoxic (confluency <70% of control), agonist: Imiquimod (TLR7) […]) was 0.144 and the “NF-kB SEAP reporter activity” value (RAW-Dual [2]; library stock concentration (final ~1000-fold dilution): 10 mM, cytotoxicity flag (confluency mask): cytotoxic (confluency <70% of control), agonist: MPLA (TLR4) […]) was 0.254.

In the case of CCC(N)CNc1ccnc(-c2cc(-c3cnn(C)c3)ccc2O)n1.Cl.Cl (stereo not given) (library stock concentration (final ~1000-fold dilution): 10 mM), the “NF-kB SEAP reporter activity” value (RAW-Dual [3]; agonist: LPS (TLR4) 0.1 ug/mL) is reported as 0.267, the “NF-kB SEAP reporter activity” value (RAW-Dual [3]; [4]) is reported as 0.195 and the “NF-kB SEAP reporter activity” value (RAW-Dual [3]; [5]) is reported as 0.0684. The “NF-kB SEAP reporter activity” value (RAW-Dual [3]; [6]) was 0.127.

With N=C(N)NCCCCC1NC(=O)CCSSCC(C(N)=O)NC(=O)C2CCCN2C(=O)C(Cc2c[nH]c3ccccc23)NC(=O)C(CC(=O)O)NC(=O)CNC1=O (stereo not given) (library stock concentration (final ~1000-fold dilution): 10 mM water) the “NF-kB SEAP reporter activity” value (RAW-Dual [1]; agonist: LPS (TLR4) 0.1 ug/mL) was 1.2, the “NF-kB SEAP reporter activity” value (RAW-Dual [1]; [4]) was 1.15 and the “NF-kB SEAP reporter activity” value (RAW-Dual [1]; [5]) was 1.24. The “NF-kB SEAP reporter activity” value (RAW-Dual [1]; [6]) was 1.06.

N=C(N)NCCCCC1NC(=O)CCSSCC(C(N)=O)NC(=O)C2CCCN2C(=O)C(Cc2c[nH]c3ccccc23)NC(=O)C(CC(=O)O)NC(=O)CNC1=O (stereo not given) was tested, and the “NF-kB SEAP reporter activity” value (RAW-Dual [2]; library stock concentration (final ~1000-fold dilution): 10 mM water, cytotoxicity flag (confluency mask): not cytotoxic, agonist: Imiquimod (TLR7) […]) was 0.957 and the “NF-kB SEAP reporter activity” value (RAW-Dual [2]; library stock concentration (final ~1000-fold dilution): 10 mM water, cytotoxicity flag (confluency mask): not cytotoxic, agonist: MPLA (TLR4) […]) was 1.11.

For O=c1cc(N2CCOCC2)oc2c(-c3ccc4c(c3)OCCO4)csc12, the “NF-kB SEAP reporter activity” value (RAW-Dual [2]; [8]) was 1.57 and the “NF-kB SEAP reporter activity” value (RAW-Dual [2]; [7]) was 2.36.

With CC(Nc1cc(F)cc(F)c1)c1cc(C(=O)N(C)C)cc2c(=O)cc(N3CCOCC3)oc12 (stereo not given) the “NF-kB SEAP reporter activity” value (RAW-Dual [2]; [8]) was 0.569 and the “NF-kB SEAP reporter activity” value (RAW-Dual [2]; [7]) was 1.21.

For CC(Nc1cc(F)cc(F)c1)c1cc(C(=O)N(C)C)cc2c(=O)cc(N3CCOCC3)oc12 (stereo not given) (library stock concentration (final ~1000-fold dilution): 10 mM), the “NF-kB SEAP reporter activity” value (RAW-Dual [1]; agonist: LPS (TLR4) 0.1 ug/mL) was 1.67, the “NF-kB SEAP reporter activity” value (RAW-Dual [1]; [4]) was 1.01 and the “NF-kB SEAP reporter activity” value (RAW-Dual [1]; [5]) was 1.02. For the same compound, the “NF-kB SEAP reporter activity” value (RAW-Dual [1]; [6]) was 1.13.

In the case of O=c1cc(N2CCOCC2)oc2c(-c3ccc4c(c3)OCCO4)csc12 (library stock concentration (final ~1000-fold dilution): 10 mM), the “NF-kB SEAP reporter activity” value (RAW-Dual [1]; agonist: LPS (TLR4) 0.1 ug/mL) is reported as 6.86, the “NF-kB SEAP reporter activity” value (RAW-Dual [1]; [4]) is reported as 2.26 and the “NF-kB SEAP reporter activity” value (RAW-Dual [1]; [5]) is reported as 0.957. The “NF-kB SEAP reporter activity” value (RAW-Dual [1]; [6]) was 2.84.

In the case of CNC(C)C(=O)NC(C(=O)N1CCCC1C(=O)Nc1snnc1-c1ccccc1)C1CCCCC1 (stereo not given) (library stock concentration (final ~1000-fold dilution): 10 mM), the “NF-kB SEAP reporter activity” value (RAW-Dual [1]; agonist: LPS (TLR4) 0.1 ug/mL) is reported as 0.612, the “NF-kB SEAP reporter activity” value (RAW-Dual [1]; [4]) is reported as 0.875 and the “NF-kB SEAP reporter activity” value (RAW-Dual [1]; [5]) is reported as 0.972. For the same compound, the “NF-kB SEAP reporter activity” value (RAW-Dual [1]; [6]) was 0.8.

CNC(C)C(=O)NC(C(=O)N1CCCC1C(=O)Nc1snnc1-c1ccccc1)C1CCCCC1 (stereo not given) was tested, and the “NF-kB SEAP reporter activity” value (RAW-Dual [2]; [8]) was 0.887 and the “NF-kB SEAP reporter activity” value (RAW-Dual [2]; [7]) was 0.824.

In the case of O=C(Oc1cc(S(=O)(=O)c2ccccc2)ccc1[N+](=O)[O-])c1ccc(Cl)cc1 (library stock concentration (final ~1000-fold dilution): 10 mM), the “NF-kB SEAP reporter activity” value (RAW-Dual [1]; agonist: LPS (TLR4) 0.1 ug/mL) is reported as 5.2, the “NF-kB SEAP reporter activity” value (RAW-Dual [1]; [4]) is reported as 2.09 and the “NF-kB SEAP reporter activity” value (RAW-Dual [1]; [5]) is reported as 1.03. For the same compound, the “NF-kB SEAP reporter activity” value (RAW-Dual [1]; [6]) was 1.81.

In the case of O=C(Oc1coc(CSc2ncccn2)cc1=O)c1ccc([N+](=O)[O-])cc1 (library stock concentration (final ~1000-fold dilution): 10 mM), the “NF-kB SEAP reporter activity” value (RAW-Dual [1]; agonist: LPS (TLR4) 0.1 ug/mL) is reported as 1.26, the “NF-kB SEAP reporter activity” value (RAW-Dual [1]; [4]) is reported as 0.944 and the “NF-kB SEAP reporter activity” value (RAW-Dual [1]; [5]) is reported as 1.19. For the same compound, the “NF-kB SEAP reporter activity” value (RAW-Dual [1]; [6]) was 0.981.

For O=C(Nc1ccccc1C(=O)O)c1cc(S(=O)(=O)c2ccccc2)ccc1Cl, the “NF-kB SEAP reporter activity” value (RAW-Dual [2]; [8]) was 0.883 and the “NF-kB SEAP reporter activity” value (RAW-Dual [2]; [7]) was 1.01.
